ChEMBL document CHEMBL3988442, “University of Dundee, Small-Polar-MMV Screening Library” (2021)
In all, about 48,000 compounds went through this assay and about 13,000 (27%) showed an effect of 50% or more. Some of the results follow.

System: Wolbachia pipientis
Assay: Anti-Wolbachia Cell-Based Screen
Assay type: functional
Set-up: scale not given: in the data most compounds retested in dose-response had high values
Conditions: 5 µM

Row | SMILES | Percent Effect
1 | Cc1csc2c(C3CCCN(C(=O)CCCn4cncn4)C3)nc(C)n12 (stereo unspecified) | 105.3%
2 | O=C(c1ccc(C2CCCN2)s1)N1CCC2(CCCO2)CC1 (stereo unspecified) | 16.77%
3 | Cc1nc(CN2CCOC(c3ccc(Cl)cc3)C2)oc1C (stereo unspecified) | -15.43%
4 | COc1cc2c(nn1)CCN(CC(O)COc1ccc(C#N)cc1)C2 (stereo unspecified) | -7.756%
5 | CC(C)CCNC(=O)c1cccnc1Oc1cccnc1 | 3.255%
6 | Cc1ncsc1CCC(=O)N1CCCC1c1cccnc1 (stereo unspecified) | -20.99%
7 | Cn1ncc2c(=O)[nH]c(CN(Cc3ccco3)C3CC3)nc21 | 87.32%
8 | FC(F)(F)c1ccc2nc([C@H]3CCN(C4CCC4)C3)[nH]c2c1 | 0.6058%
9 | CCc1noc(C)c1C(=O)N(C)Cc1ncc(C)c(OC)c1C | -4.169%
10 | Cc1ccc(CNCc2nnc3n2CC(C(F)(F)F)CC3)cc1 (stereo unspecified) | -7.096%
11 | CS(=O)(=O)CCC(=O)Nc1cc(F)ccc1OCC1CCCO1 (stereo unspecified) | 92.36%
12 | Cc1ccc(NC(=O)NC(C)Cn2cccn2)cc1 (stereo unspecified) | -6.589%
13 | Cc1ccccc1Cc1cnc(NC(=O)C2CNC(=O)N2)s1 (stereo unspecified) | 1.413%
14 | Cc1cccc(CN2CC[C@@H]3O[C@@H](C(=O)N4CCN(C)CC4)C[C@@H]32)n1 | 123%
15 | COc1cc(OC)c(CNC(=O)NCC(=O)N2CCCC2)c(OC)c1 | 0.1885%
16 | CCn1cc2c(n1)C(COC)CN(c1ccc(C)nn1)C2.O=C(O)C(F)(F)F.O=C(O)C(F)(F)F (stereo unspecified) | 2.14%
17 | COCC1c2c(cnn2C)CCN1C(=O)c1ccc2c(c1)OCO2 (stereo unspecified) | 20.59%
18 | Cc1cnc(NC(=O)N2CCC(N3CCCCC3=O)CC2)s1 | 0.5285%
19 | CS(=O)(=O)N1C[C@@H]2CCN(C(=O)c3cscn3)[C@@H]2C1 | 118.3%
20 | CCCn1cc(C(=O)NC2CCN(CC(=O)NC3CC3)CC2)c(C)n1 | -20.41%
21 | Cc1nn(C)c(C)c1CNC1CCOc2ccccc21 (stereo unspecified) | -9.351%
22 | CN1CCC(CN(C)S(=O)(=O)CC2CCCCC2)CC1 | -3.898%

Row | SMILES | Percent Effect
23 | Cc1cc(N2CCCN(Cc3ccc(C)o3)CC2)ccn1 | -3.581%
24 | COCC1c2nnn(CC3CC3)c2CCN1C(=O)C1CCOCC1 (stereo unspecified) | -9.696%
25 | CC(C)c1noc(C[S+]([O-])CC(=O)Nc2ccc(F)c(F)c2)n1 (stereo unspecified) | -5.19%
26 | c1ccc(N2CCc3ncnc(C4CC4)c3CC2)nc1 | -3.177%
27 | CCN1CCN(C(=O)c2ccc(OC)nn2)c2ccccc21 | 6.209%
28 | CNS(=O)(=O)c1ccc(CNC(=O)Nc2ccccn2)s1 | -5.463%
29 | CCC(CO)N(Cc1ccco1)C(=O)c1cccc(C)c1O (stereo unspecified) | -5.185%
30 | O=C(Cc1ccncc1)N1C[C@@H]2CC[C@H](C1)N(Cc1ccccc1)C2=O | 6.116%
31 | CC(C)C(=O)N1CCc2nc(C(=O)Nc3cccnc3)sc2CC1 | 0.3042%
32 | COC(=O)C(NC(=O)c1ccc(NC2CC2)nc1)c1ccccc1 (stereo unspecified) | -0.3075%
33 | CS(=O)(=O)c1ccc2c(c1)N(C(=O)Cc1ccc(F)cc1)CCC2 | 9.452%
34 | Cl.O=C(NCCn1nc(C2CCNC2)c2cccnc21)c1ccccc1 (stereo unspecified) | 112%
35 | O=C(O)c1cc(-c2ccoc2)cc(S(=O)(=O)NC2CC2)c1 | 13.87%
36 | Cn1cc(CN2CC[C@@H]3[C@@H](CCC(=O)N3CCC3=CCCCC3)C2)cn1 | -6.139%
37 | CC1COCCN1Cc1nc(-c2cccc(Br)c2)no1 (stereo unspecified) | 7.569%
38 | CSc1ncc(C(=O)N2C[C@H]3CC[C@@H]2CN(S(=O)(=O)N(C)C)C3)cn1 | -20.31%
39 | Cc1cc(F)ccc1S(=O)(=O)NCC(O)c1cccn1C (stereo unspecified) | -4.916%
40 | Cc1noc(CS(=O)(=O)CC(=O)NC(C)c2ccccc2)n1 (stereo unspecified) | -0.1878%
41 | COCc1ccccc1C(=O)NS(=O)(=O)c1ccc2c(c1)CCC(=O)N2 | -32.38%
42 | CCOCC(=O)N1Cc2nccn2CC(CN(C)C)C1 (stereo unspecified) | 110.3%
43 | Cc1cc(CN2CCCn3nc(CCC(=O)O)cc3C2)ccc1F | -13.15%
44 | O=C(NCCCN1CCC(OC2CCCCC2)CC1)C1CCCC1 | -7.761%

Row | SMILES | Percent Effect
45 | O=C(c1ccc(Cl)s1)N1CCC2(COc3ncccc3S(=O)(=O)N2)C1 (stereo unspecified) | 106.8%
46 | O=C(CCN1CCCO1)N1CC[C@@H](c2ccc3ccccc3c2)[C@H](O)C1 | 7.888%
47 | O=S(=O)(CC1CCCCC1)NCc1ccc(O)nc1 | -3.814%
48 | CNc1cc(N2CCCC2CNCc2cnc(C)cn2)ncn1 (stereo unspecified) | -4.576%
49 | CC(C)n1cnnc1CN(C)C(=O)C1CCCN(CC(N)=O)C1 (stereo unspecified) | 92.86%
50 | O=C(c1ccc(-n2ccnn2)cc1)N(CC1CC1)c1cccnc1 | -13.01%
51 | CCc1cc(CNC(=O)C2CCCN(C(=O)NCC(C)C)C2)[nH]n1 (stereo unspecified) | 152.4%
52 | CCCN(Cc1ccc(C(=O)NCC2COCCO2)c(=O)[nH]1)C1CC1 (stereo unspecified) | 2.285%
53 | Cc1cccc(C(=O)N2C[C@@H]3[C@H](CC(=O)NC(C)C)[C@@H]3C2)n1.O=C(O)C(F)(F)F | -21.16%
54 | O=C(c1cc(-n2cccn2)ccn1)N1CCOc2ccc(F)cc21 | 11.86%
55 | O=C(C(NCc1cccc(F)c1F)c1ccccc1)N1CCOCC1 (stereo unspecified) | -0.9973%
56 | CCC(O)CNC(=O)c1cc(COc2ccc(OC)cc2Cl)[nH]n1 (stereo unspecified) | 4.505%
57 | CC(C)N1CCOCC2(CCCN(C(=O)c3cn(C)cn3)C2)C1.O=C(O)C(F)(F)F (stereo unspecified) | -9.46%
58 | CCOCC(=O)N1CCC(CSCc2ccco2)CC1 | 4.494%
59 | O=C(O)C(F)(F)F.O=C(O)C(F)(F)F.O=C(O)c1cc2c(nc1-c1ccoc1)CCN(CC1CCOC1)CC2 (stereo unspecified) | 7.736%
60 | O=C1NCC(c2ccc(F)cc2)Cc2[nH]c(CCN3CCCC3)nc21 (stereo unspecified) | 95.37%
61 | COCCCN1CCC(N(Cc2noc(C)n2)C(C)=O)C1 (stereo unspecified) | 116.1%
62 | CN(CC(=O)NS(=O)(=O)c1ccsc1)Cc1ccccc1 | -14.35%
63 | CCN(CCCNc1ncnc2cc(F)c(F)cc12)S(C)(=O)=O | -17.06%
64 | O=C(CCn1nc(C(=O)Nc2ccccc2)ccc1=O)Nc1nccs1 | 112.6%
65 | CCS(=O)(=O)c1ncc(CN2CCN(C)CC2)n1CCc1ccccc1 | 2.419%
66 | Nc1c(N2CCCCC2)ncnc1N1CCOCC1 | 114.1%

Row | SMILES | Percent Effect
67 | O=C(CCc1ccccc1)NCC1CCN(Cc2ccccc2)CC1 | 111.4%
68 | Cn1cc(N2CCC(NC(=O)c3c(F)cccc3Cl)C2=O)cn1 (stereo unspecified) | -23.29%
69 | Cn1nccc1-c1ncc(-c2cc(C(=O)O)n(CC3CC3)c2)cn1 | 118.9%
70 | Cc1cccc(CNC[C@H]2Cn3cc(-c4ccccc4)nc3CO2)n1 | -23.05%
71 | CCN(Cc1ccccc1)C(=O)CN1CCCCC1Cn1cncn1 (stereo unspecified) | -8.051%
72 | CCn1c(C(=O)N2CCN(CC[S+](C)[O-])CC2)cc2ccccc21 (stereo unspecified) | 101.9%
73 | CC(C)n1cnnc1Cn1c(=O)ccc2ccccc21 | -18.72%
74 | CC(C)Nc1nc(N2CCCC2)nc2c1CN(c1ncc(F)cn1)CC2 | 118.9%
75 | FC(F)(F)CCc1ccnc(NC2CCOC2)n1 (stereo unspecified) | 0.7283%
76 | Cc1cccc(-c2noc(CN3CCOCC3C)n2)c1 (stereo unspecified) | 119.9%
77 | CC1(C)CN(C(=O)c2cnc(CN3CCCC3)s2)CC[C@]1(C)O | -20.27%
78 | CCc1nc(C2CCCN2CCc2cccs2)no1 (stereo unspecified) | -1.558%
79 | O=C(NCCc1nnc[nH]1)Nc1cccc(SC(F)F)c1 | -17.31%
80 | COCCN1CCc2cc(C(=O)O)c(NCC3CC3)nc2CC1.O=C(O)C(F)(F)F.O=C(O)C(F)(F)F | 96.69%
81 | CN(CCc1cn[nH]c1)C(=O)C1CC(=O)N(Cc2ccccn2)C1 (stereo unspecified) | 3.692%
82 | Cc1nccc(CNC(=O)NCCOc2ccc(F)c(F)c2)n1 | -14.18%
83 | Cc1nc(C)n(CCNC2CCN(c3ncnc4c(C)csc34)CC2)n1 | -4.781%
84 | CC(C)(C)OC(=O)NCC1CCCCN1Cc1cccnc1 (stereo unspecified) | 4.728%
85 | Cc1c(F)cccc1CN1CCn2nc(CNC(=O)N(C)C)cc2C1 | 9.061%
86 | Cc1noc(NC(=O)c2ccc(C)c(F)c2)n1 | 6.644%
87 | Cc1nc(CN2C[C@@H]3CN(C(=O)C4(C#N)CC4)C[C@@H]3C2=O)cs1.O=C(O)C(F)(F)F | -7.986%
88 | CCN1C(=O)CC(c2cnn(C)c2)C12CCN(C(=O)c1ccc[nH]1)CC2 (stereo unspecified) | 13.05%

Row | SMILES | Percent Effect
89 | O=C(NS(=O)(=O)c1ccc(F)c(F)c1)c1cscn1 | 8.824%
90 | Cc1cnn(CC2CCCN2Cc2nnc(C3CC3)o2)c1 (stereo unspecified) | 113.6%
91 | O=C(NCCC(=O)N1CCCc2ccccc21)c1c(F)cccc1F | 120%
92 | CN(CC(=O)NC(C)(C)C)C(=O)c1cccn1CCc1ccccc1 | 4.312%
93 | CCc1nc(C2CCCN(C(=O)CCn3ccccc3=O)C2)no1 (stereo unspecified) | -2.479%
94 | Cc1nc(C)c(CCNC(=O)NC2CC(=O)N(C(C)(C)C)C2)s1 (stereo unspecified) | -0.9476%
95 | CCS(=O)(=O)N1Cc2nccn2CC(COc2cccnc2)C1 (stereo unspecified) | -25.66%
96 | NC(=O)CN(CC(=O)NCc1cc(F)cc(F)c1)C1CCCC1 | 2.456%
97 | CN(C)C(=O)N1CCC2(CCCN(CCOc3ccccc3)C2)C1.O=C(O)C(F)(F)F (stereo unspecified) | 102.1%
98 | O=C(c1ccc(-c2cnco2)cc1)N1CCC(Nc2cccnn2)CC1 | 107%
99 | O[C@@H]1C[C@@H](c2nc(-c3ccc(OC(F)(F)F)cc3)no2)N(CC2CC2)C1 | 9.042%
100 | Cc1noc(C2CCCN(C(=O)c3ccc(Cl)cc3F)C2)n1 (stereo unspecified) | -0.5657%
101 | CC(C)n1nc(Cn2cccc2)c2c1CN(C1CCOCC1)C2.O=C(O)C(F)(F)F | -6.023%
102 | Cc1cc(C(=O)N2C[C@@H]3[C@@H](C2)OCC(=O)N3CC2CC2)no1 | 15.73%
103 | COCCN1C(=O)CO[C@H]2CN(Cc3ccccc3Cl)C[C@@H]21 | 128.8%
104 | N#Cc1c(Cl)nsc1NCc1ccc(N2CCC(CO)CC2)cc1 | -1.187%
105 | CN1CC(=O)N(c2cccnc2)CC12CCN(C(=O)c1cccn1C)C2.O=C(O)C(F)(F)F.O=C(O)C(F)(F)F (stereo unspecified) | 108.5%
106 | Cc1ccc2c(n1)N(CCn1cccn1)CCN(C(=O)NC(C)C)C2 | 112.2%
